Source: PubChem BioAssay AID449764 (Southern Research Specialized Biocontainment Screening …, 2010)
The whole screen tested about 2,300 compounds, of which about 1,700 (74%) were called active. The rule behind the calls is not given here. The set was probably picked from earlier hits. The list shows a part of the results. Results with a measured potency or affinity are listed apart.

Assay: Confirmatory growth inhibition assay, Mycobacterium tuberculosis H37Rv, absence of glycerol (AID 449764);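 note: growth read after 7 days of incubation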
Settings: no glycerol; series mostly up to 100 µM; inhibition: at the top concentration

| Compound | inhibition |
| --- | --- |
| C=CCn1c(Cc2cccs2)nnc1SCC(=O)Nc1ccc(C(=O)OCC)cc1 | 0.82% (inactive) |
| CCCCCCCC(=O)N/N=C(/C)c1c(O)cc(C)oc1=O | -9.85% (inactive) |
| CN1CCN(CC/C=C2/c3ccccc3Sc3ccc(S(=O)(=O)N(C)C)cc32)CC1 | -1.39% (inactive) |
| O=c1oc2cc(O)ccc2c2ccccc12 | -2.92% (inactive) |
| CCCCCOc1ccc(N2C(=O)C3C4C=CC(C3C2=O)N(C)C4=O)cc1 (stereo not drawn) | -6.07% (inactive) |
| O=c1c2cc(-c3ccccc3)sc2ncn1/N=C/c1ccco1 | 26.1% (inactive) |
| O=C(NC1CCCCC1)C(c1ccc2ncccc2c1)N(Cc1ccco1)C(=O)c1ccc2c(c1)OCCO2 (stereo not drawn) | 4.79% (inactive) |
| CCCCc1ccc(NC=C2C(=O)OC3(CCCCC3)OC2=O)cc1 | 1.5% (inactive) |
| O=C(Nc1ccc(N2CCOCC2)c(Cl)c1)c1c(F)c(F)c(F)c(F)c1F | 16.1% (inactive) |
| Cc1cc(N2CCCCC2)n2ncc(-c3ccc(Cl)cc3)c2n1 | 4.56% (inactive) |
| CCSCc1nnc(SCC(=O)Nc2cccc(SC)c2)n1C | 0.62% (inactive) |
| Cc1ccc(C(=O)N/N=C/C=C/c2ccccc2)cc1 | -6.65% (inactive) |
| Cc1nn(Cc2ccccc2)c(C)c1C(=O)OCC(=O)c1cc(C)n(CC(F)(F)F)c1C | 2.72% (inactive) |
| CCCCCC(=O)Nc1cccc2ccccc12 | 24.4% (inactive) |
| Cc1cc(C)c2nc(N3CCCC(C(=O)N4CCN(c5ncccn5)CC4)C3)sc2c1 (stereo not drawn) | -1.73% (inactive) |
| Cc1c(NC(=O)c2ccc([N+](=O)[O-])o2)cccc1-c1nc2ncccc2o1 | -10.9% (inactive) |
| CCCCCOC(=O)Nc1nnc(CCCCC)s1 | -0.7% (inactive) |
| C/C(CC(=O)Nc1ccc(C)c(Cl)c1)=N\NC(=O)Cc1cnc(N)s1 | 21.7% (inactive) |
| Cc1ccc(N/N=C/C=C/c2ccco2)cc1 | 13.8% (inactive) |
| CCOC(=O)N1CCN=C1SCc1ccc(C(F)(F)F)cc1 | 3.73% (inactive) |
| O=C(CSc1nc2ccccc2[nH]1)N1c2ccccc2Sc2ccccc21 | 4.61% (inactive) |
| CCOC(=O)Oc1ccc2oc(C)c(C(=O)OCCOC)c2c1 | 7.24% (inactive) |
| C=CC[N@@+]12CC[C@]34c5ccccc5N5/C=C6\C7N(/C=C(\C53)[C@@H](C[C@@H]41)/C(=C/CO)C2)c1ccccc1[C@@]71CC[N@@+]2(CC=C)C/C(=C\CO)[C@@H]6C[C@@H]12 (stereo partly drawn) | 15.8% (inactive) |
| CCOC(=O)c1c(CN2CCN(Cc3ccccc3)CC2)n(C)c2cc(Br)c(OC)cc12 | 2.08% (inactive) |
| O=C1N[C@@H](Cc2ccccc2)C(=O)N2[C@H]3Nc4ccccc4[C@@]3([C@]34C[C@H]5C(=O)N[C@@H](Cc6ccccc6)C(=O)N5[C@H]3Nc3ccccc34)C[C@@H]12 | 27.3% (inactive) |
| CCC(=O)c1coc2ccc(O)cc12 | 3.23% (inactive) |
| CC(C)NCC(O)c1ccc(O)c(O)c1 (stereo not drawn) | -0.07% (inactive) |
| CCc1ccc(-n2nc3cc(C)c(N)cc3n2)cc1 | 9.43% (inactive) |
